HEK293 viab = counter-screen for SNCA expression inhibitors: cell viability | HEK-293-SNCA-luc viability, GF-AFC fluorescence, 24 h | Potency, µM (doses to about 57.1 µM), usual class: cytotoxic | actives 0.12% (n = 150,000); further: nearly all actives have a fitted effect of over 30% in size
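HEK-293-SNCA-luc cells (1500/well) plated 24 h, then exposed 24 h to a dilution series; GF-AFC added 30 min at 37C, fluorescence 405/540 nm; normalised to medium-only and DMSO wells, Hill fit.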
SNCA expr inh = reduces expression of the alpha-synuclein gene. HEK-293 SNCA-luciferase knock-in, luminescence, 24 h. AID 1671194. actives 0.17% (n = 140,000). Potency, µM (highest dose often 57.2 µM), hits mostly inhibitors; further: nearly all actives have a fitted effect of over 45% in size
IP6K1 inh = blocks human inositol hexakisphosphate kinase 1; actives 0.81% (n = 140,000); activity change, % (series mostly up to about 58 µM); IP6K1 kinase, ADP-Glo luminescence, 2 h; active compounds read low; AID 1645851; in the data active means activity change below about -25%
Target sequence (Q92551 whole entry, looked up): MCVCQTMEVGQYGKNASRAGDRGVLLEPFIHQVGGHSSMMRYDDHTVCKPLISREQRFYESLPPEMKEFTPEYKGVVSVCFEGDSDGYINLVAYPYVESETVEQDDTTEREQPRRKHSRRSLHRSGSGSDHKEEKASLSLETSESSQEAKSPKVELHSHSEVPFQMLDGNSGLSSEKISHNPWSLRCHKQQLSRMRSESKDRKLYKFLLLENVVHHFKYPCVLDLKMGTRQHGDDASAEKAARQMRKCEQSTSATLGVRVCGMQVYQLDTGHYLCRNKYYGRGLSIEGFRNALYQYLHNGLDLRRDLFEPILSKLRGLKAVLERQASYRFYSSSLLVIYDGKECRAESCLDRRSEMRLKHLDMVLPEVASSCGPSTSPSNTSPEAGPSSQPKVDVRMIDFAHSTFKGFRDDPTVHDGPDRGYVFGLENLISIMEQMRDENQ
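ADP-Glo luminescence measures ADP made by human IP6K1 during a 2 h RT reaction with ATP/IP6 (mix at 1.3 mM/130 uM); top library doses 57.5 and 19.1 uM final.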
KDM5B inhibitor = blocks human KDM5B histone demethylase activity. Q9UGL1. KDM5B demethylase, FDH-coupled NADH fluorescence (FDH is formaldehyde dehydrogenase). Potency, µM (highest dose often 57.7 µM), actives largely listed as inhibitors. actives 2.6% (n = 220,000); further: nearly all actives have a fitted effect of over 70% in size
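Coupled FDH/NAD⁺ fluorescence readout. KDM5BΔAP 200 nM final; compound titration, 10 min RT preincubation; substrate mix 12.5 µM H3K4me3, 25 µM 2-OG, 50 µM Fe(II), 100 µM ascorbate, 0.25 mM NAD⁺, 0.25 U/mL FDH; ΔRFU over 30 min.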
IP6K1 conf = human IP6K1 inhibition, confirmatory | recombinant IP6K1 kinase, ADP-Glo luminescence, 2 h | shares compounds with IP6K1 inh | actives 13% (n = 1,200) | Potency, µM (top dose mostly 49 µM), most hits filed as inhibitors | AID 1645852; further: nearly all actives have a fitted effect of over 65% in size
Hits are given with their value; 0 = inactive; ? = inconclusive; - = no result given; [ ] = dose if it differs, or a comment. An excerpt weighted towards active compounds, which were near 3% of everything screened. Unless noted, the call rests on the fitted dose curve; in most records, active means well fitted curve in the direction sought with a large enough effect; inconclusive means small, poorly fitted or top-dose-only effect, or another doubt; inactive means no such curve, though single readings can be large; an effect the other way counts as inactive or inconclusive.

SMILES	HEK293 viab	SNCA expr inh	IP6K1 inh	KDM5B inhibitor	IP6K1 conf
CCN(CC)C(=O)CCc1c(C)nn(-c2cccc(C)c2)c1Oc1ccc(F)cc1F	0	0	0	0	-
CCOC(=O)[C@@H]1CN(C(=O)C2CCCCC2)[C@H]2c3ccc(OC)cc3O[C@@H]12	-	-	0	-	-
COCCNC(=O)C(C)(C)Oc1nn(Cc2cccc(Cl)c2)c2ccccc12	?	0	0	0	-
Cc1ccc(C)c(Cn2cc(S(=O)(=O)c3ccc(Cl)cc3)c(=O)c3cc(F)ccc32)c1	0	0	-25	0	0
Cc1ccc(OCC(=O)Nc2ccccc2OCc2cc(=O)n3ccccc3n2)cc1C	0	0	-27	0	0
CC(C)Oc1ccc(CNC(=O)c2noc(-c3ccc[nH]c3=O)n2)cc1	0	0	0	0	-
Cn1nnnc1Sc1ncnc2scc(-c3ccc(C#N)cc3)c12	-	-	-	-	0
Cc1nc(CCNc2nc(-c3ccccn3)nc3c2c(C)nn3C)no1	0	0	0	?	-
COc1ccc(-c2cc(C[C@H]3CNCC[C@H]3CC(=O)NCc3ccc4c(c3)OCO4)no2)cc1	0	?	0	0	-
CCCCOc1ccccc1C1CC(=O)Nc2cc(C)c(C)cc21 (stereo unspecified)	?	?	-28.2	0	0
CC(C(=O)NCc1ccccc1)n1ccc2cc(S(=O)(=O)N3CCCC3)ccc21 (stereo unspecified)	0	0	-27	?	0
CN1CCC(Nc2nc(Nc3ccc(Oc4ccccc4)cc3)c3c(=O)[nH]cc(Br)c3n2)CC1	?	-	-41.2	-	?
COc1ccc(F)cc1-c1ccc(CN2CCCCC2C(=O)NCc2ccccc2)cc1 (stereo unspecified)	-	-	0	-	-
CCC/C=C/C(=O)O[C@H]1CC(C)(C)CC2[C@@]13[C@H](O)C[C@]1(C)[C@@]2(CCC2[C@@]4(C)CC[C@H](O[C@@H]5O[C@H](C(=O)O)[C@@H](O)[C@H](O[C@@H]6O[C@H](CO)[C@H](O)[C@H](O)[C@H]6O[C@@H]6O[C@@H](C)[C@H](O)[C@@H](O)[C@H]6O[C@@H]6OC[C@](O)(CO)[C@H]6O)[C@H]5O[C@@H]5O[C@H](CO)[C@H](O)[C@H](O)[C@H]5O)C(C)(C)C4CC[C@]21C)O[C@H]3O (stereo partly specified)	0[12.5 µM]	-	0	-	-
Cn1ncc2c(C(=O)NCC(F)(F)F)cc(C(C)(C)C)nc21	0	0	0	-	-
CCCCNC(=O)c1cc(Sc2ccc(OCC)cc2)nc2ccccc12	0	0	-25.7	0	0
CC(C)Cn1c(-c2cccc(Br)c2)nc2ccccc21	0	0	-33.0	?	0
CC(C)N(CCC(=O)c1ccc2ccccc2c1)Cc1ccccc1	?	0	0	-	9.2µM
Cc1ccccc1CC1(CO)CCCN(c2ccc(-c3nccn3C)nn2)C1 (stereo unspecified)	?	?	0	?	-
COc1ccc(-c2ccc3c(c2)C(=O)N2CC[C@H](n4nnc(C(N)=O)c4C(N)=O)C[C@H]2C(=O)N3)c(OC)c1	0	0	-43.9	0	?
Cc1nn(-c2ccccc2)c2c1C(C)N(C1CCN(C(=O)c3ccc(Cl)nc3)C1)C2=O (stereo unspecified)	-	-	0	-	-
CC(C)c1ccc(-c2cc(=O)c3ccccc3o2)cc1	0	-	-78	-	3.3µM
Cc1cc(Nc2nc(N[C@@H](C)c3ncc(F)cn3)ncc2Cl)n[nH]1	?	?	0	-	0
CC(C)OCCCNC(=O)CCCN1C(=O)CCn2nc(-c3cccn3C)cc21	0	0	-33.9	?	0
Cc1noc(C)c1S(=O)(=O)N1CCC(C(=O)N2CCC(c3ccccc3)CC2)CC1	0	0	0	-	-
SMILES	HEK293 viab	SNCA expr inh	IP6K1 inh	KDM5B inhibitor	IP6K1 conf
O=C(Nc1ccccc1F)c1ccc(-c2ccccc2)s1	0	0	-29.6	?	0
CN(Cc1noc(C2CCCC2)n1)c1cc(C2CC(O)C2)ncn1 (stereo unspecified)	0	0	-27.8	0	0
O=C(CN1C(=O)CNC1=O)N[C@H](c1ccc2c(c1)CCO2)C1CC(O)C1 (stereo partly specified)	0	0	0	0	-
O=C(C1CCCC1)N1CC2(CCCN(Cc3c[nH]c4ccccc34)C2)Cc2ccccc21 (stereo unspecified)	?	?	0	0	-
Cc1cc(=O)n(CC(=O)Nc2ccc(C)c(F)c2)c(N2CCc3ccccc3C2)n1	?	?	0	?	-
COc1ccccc1-c1noc(-c2nnn3c2COC(c2ccc(Cl)cc2)C3)n1 (stereo unspecified)	0	0	0	?	-
COCc1ccc2c(c1)c(OC(C)(C)C(=O)NCc1ccncc1)nn2Cc1ccccc1	0	0	0	0	-
COc1cccc(-c2cccc(C(=O)N3CCN([S+](=O)([O-])c4cccs4)CC3)c2)c1	0[12.5 µM]	0	0	-	-
CC(=O)c1cccc(NC(=O)Nc2nnc(N3CCCC3)s2)c1	0	0	-38	0	0
